Holding throughout (assay type): functional
In assay [1] the target is Solute carrier family 2, facilitated glucose transporter member 1 (Homo sapiens) (UniProt P11166). As to the kind of experiment: ST_JUDE_LEISH: Cytotoxicity at 2uM final concentration against transgenic Leishmania Mexicana promastigotes LmGLUT1 that are glucose transport deficient and complemented with the human glucose transporter GLUT1. Activity is measured by DNA content using SYBR green in vitro.

The target of assay [2] is Hexose transporter 1 (Plasmodium falciparum) (UniProt O97467). As to the kind of experiment: ST_JUDE_LEISH: Cytotoxicity at 2uM final concentration against transgenic Leishmania Mexicana promastigotes LmPfHT that are glucose transport deficient and complemented with the Plasmodium falciparum hexose transporter. Activity is measured by DNA content using SYBR green in vitro.

Assay [3] concerns the target Glucose transporter (Leishmania mexicana) (UniProt O61059). As to the kind of experiment: ST_JUDE_LEISH: Cytotoxicity at 2uM final concentration against transgenic Leishmania Mexicana promastigotes LmGT2 that are glucose transport deficient and complemented with the L. Mexicana glucose transporter 2. Activity is measured by DNA content using SYBR green in vitro.

Inhibition data for 37 compounds are collected here from ChEMBL document CHEMBL3433997, “St. Jude Leishmania screening dataset” (2016).

Chain of Solute carrier family 2, facilitated glucose transporter member 1 (Homo sapiens) (P11166 whole entry): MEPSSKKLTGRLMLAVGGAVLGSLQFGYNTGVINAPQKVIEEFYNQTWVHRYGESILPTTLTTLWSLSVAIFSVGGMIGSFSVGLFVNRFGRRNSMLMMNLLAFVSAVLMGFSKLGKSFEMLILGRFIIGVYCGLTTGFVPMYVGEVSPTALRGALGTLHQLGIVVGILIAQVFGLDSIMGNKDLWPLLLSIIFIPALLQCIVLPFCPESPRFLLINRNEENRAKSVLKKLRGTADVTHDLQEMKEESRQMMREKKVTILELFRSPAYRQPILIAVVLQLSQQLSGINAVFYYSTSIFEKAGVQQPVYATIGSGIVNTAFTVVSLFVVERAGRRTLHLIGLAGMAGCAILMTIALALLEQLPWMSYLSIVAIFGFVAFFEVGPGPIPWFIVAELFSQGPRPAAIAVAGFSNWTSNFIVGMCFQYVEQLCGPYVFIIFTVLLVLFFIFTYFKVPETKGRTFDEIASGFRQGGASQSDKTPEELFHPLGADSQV

For `COc1cccc2cc(C(=O)N[C@@H](CC(C)C)C(=O)NC3CC[C@@H](C)N(C(=O)Nc4ccncc4)CC3=O)oc12` (stereo partly specified), the inhibition in assay [1] amounted to 9.49%; in assay [2], 4.38%; in assay [3] it was 3.24%.
For `CC(=O)Nc1cccc(Nc2nccc(-c3c(-c4cccc(NC(=O)c5c(F)cccc5F)c4)nn4ncccc34)n2)c1`, in that order: 6.99%, 11% and 1.53%.
For `COc1ccccc1NC(=O)OC(COc1ccc(N)cc1)CN1CC=C(c2ccccc2)CC1` (stereo unspecified), in that order: 0.46%, 0.25% and 0.98%.
For `COc1ccc(-c2cc(C(F)(F)F)n3ncc(C(=O)Nc4cc(C)ccc4O)c3n2)cc1OC`, in that order: 4.34%, 2.45% and 0.56%.
With `CCn1cc(C=C2Oc3c(ccc(O)c3CN3CCCCC3C)C2=O)c2ccccc21` (stereo unspecified), the inhibition in assay [1] was found to be 4.31%; in assay [2], 5.13%; in assay [3], 3.81%.
For `CC1CCN(Cc2cccc(C(=O)NCc3ccc(F)c(-c4cccc(CN5CCN[C@@H](C)C5)c4)c3)c2)CC1`, in that order: 1.17%, 0.82% and 1.82%.
For `Nc1ccc(-c2cc(Cl)cc(Cl)c2)cc1-c1cc2ccccc2[nH]1`, the inhibition in assay [1] was 2.84%; in assay [2], 1.08%; in assay [3], -0.38%.
With `O=C(N[C@H](CC1CCCCC1)C(=O)NC1CCCc2ccccc21)c1ccc(O)c(-c2cccc([N+](=O)[O-])c2)c1` (stereo partly specified), the figures for the inhibition in assay [1], in assay [2] and in assay [3] were 1.2%, 0.18% and 0.88%, respectively.
On to `COc1ccc(-c2cccc(NC(=O)c3cccs3)c2)cc1CN1CCCN(C)CC1`, for which the figures for the inhibition in assay [1], in assay [2] and in assay [3] were 0.38%, 0.37% and -1.25%, respectively.
For `CC(C)CCNc1nc(NCCCc2ccccc2)c2cc(O)ccc2n1`, in that order: 24.8%, 18.8% and 8.25%.
For `CN(Cc1cc(C(F)(F)F)cc(C(F)(F)F)c1)C(=O)C(Cc1ccc(F)cc1)C1CCCNC1` (stereo unspecified), in that order: 6.71%, 4.23% and 6.9%.
With `CCNc1cc(C(=O)N[C@@H](Cc2ccccc2)[C@H](O)CNCc2cc(OC)cc(OC)c2)cc(N2CCCS2(=O)=O)c1`, the inhibition in assay [1] is 1.6%; in assay [2], 2.17%; in assay [3], -0.47%.
On to `Cc1cccc2nc(-c3cccc(-c4cccc(NC(=O)c5ccoc5)c4)c3)[nH]c12`, for which the inhibition came out at 5.99% in assay [1], 5.37% in assay [2] and 0.26% in assay [3].
As to `O=c1cc(NCCCN(Cc2ccccc2)Cc2ccccc2)[nH]c2ccccc12`, the values for the inhibition in assay [1], in assay [2] and in assay [3] were 0.48%, 4% and 5.36%, respectively.
For `Cc1cc(N2Cc3ccccc3C2)nc(Nc2cccc(C#N)c2)n1`, in that order: 4.07%, 4.04% and 2.59%.
For `COc1ccccc1CN1CCC(CNC(=O)c2cc(-c3cccc(C(F)(F)F)c3)cs2)C1` (stereo unspecified), in that order: 0.96%, 1.45% and 1.94%.
For `CCN(CC)CCNc1ccnc2ccc3ccccc3c12`, in that order: 1.6%, 6.78% and 2.97%.
Turning to `COc1cccc(-c2cc(C(F)(F)F)n3ncc(C(=O)Nc4cc(C)ccc4O)c3n2)c1`, the inhibition in assay [1] is 2.75%; in assay [2], 3.89%; in assay [3] it was 3.36%.
For `CCN(CC)CCNC(=O)/C(=C/C=C/c1cc2cc(Cl)c(Cl)cc2[nH]1)OC`, in that order: 2.44%, -0.18% and -1.46%.
With `CCN1C(=O)C(=NN=C(S)N2CCCC2)c2ccccc21`, the values for the inhibition in assay [1], in assay [2] and in assay [3] were -0.3%, -1.51% and -3.35%, respectively.
For `CC(C)(C)c1ccc2[nH]c(-c3ccc(/C=C/C(=O)NC4CCN(Cc5ccccc5)CC4)cc3)nc2c1`, in that order: 9.73%, 10.5% and 7.5%.
Consider `O=C(Nc1ccc2c(c1)CN(Cc1ccc(N3CCCC3)o1)CCC2)c1cncs1`, for which the values for the inhibition in assay [1], in assay [2] and in assay [3] were 1.6%, 1.62% and -0.45%, respectively.
For `CCCCCOc1ccc(N2C(N)=NC(N)=NC2(C)C)cc1`, in that order: 2.39%, 2.59% and 2.5%.
Regarding `CCCN1CCC(c2c[nH]c3ccc(NC(=O)Nc4cccc(Cl)c4Cl)cc23)CC1`, the inhibition in assay [1] stood at 3.84%; in assay [2], 2.45%; in assay [3] it was 4.47%.
On to `CC1(C)NC(N)=NC(=N)N1OCc1cc(Cl)c(Cl)cc1CON1C(=N)N=C(N)NC1(C)C`, for which the inhibition worked out at 3.89% in assay [1], 2.37% in assay [2] and 0.54% in assay [3].
Turning to `Oc1ccc2[nH]c(-c3cccc(F)c3)nc2c1CN1CCC(N2CCCC2)CC1`, the inhibition in assay [1] stood at 3.47%; in assay [2], 3.65%; in assay [3], 4.9%.
For `O=C(Nc1ccc(SC(F)(F)F)cc1)Nc1ccnc2ccccc12`, in that order: -1.32%, -0.22% and -2.28%.
For `CCN(CC)c1ccc(C=CC(=O)NCCN2CCC(N(C)C3CCCCC3C)CC2)cc1` (stereo unspecified), in that order: -2.14%, -0.93% and -0.02%.
For `CC12CCC(C(=O)N(CC(O)Cn3c4ccc(Cl)cc4c4cc(Cl)ccc43)C1=O)C2(C)C` (stereo unspecified), in that order: 2.14%, 0.85% and 0.38%.
With `CCN1CCN(c2ccc(Nc3c4ccccc4nc4ccccc34)cc2)CC1`, the inhibition in assay [1] was found to be 7.35%; in assay [2], 10.6%; in assay [3], 2.24%.
For `O=C(c1ccco1)N1CCN(c2nc(-c3ccc(Cl)cc3)nc3ccccc23)CC1`, the inhibition in assay [1] was determined as 6.35%; in assay [2], 1.81%; in assay [3], 4.42%.
For `CCC(Nc1noc(-c2c(-c3ccccc3)noc2C)n1)c1ccccc1` (stereo unspecified), in that order: -1.15%, 2.18% and 1.54%.
Regarding `Oc1ccc(Nc2nc(NCc3ccco3)c3ccccc3n2)cc1`, the values for the inhibition in assay [1], in assay [2] and in assay [3] were 25.1%, 20.8% and 10.9%, respectively.
Regarding `CN(C)CCOc1ccc(NC(=O)Nc2ccnc3c(Br)cccc23)cc1Cl`, the inhibition in assay [1] was 0.71%; in assay [2] it was 0.76%; in assay [3], -0.85%.
For `CN1CCC(N(Cc2ccc(-c3ccc(C(F)(F)F)cc3)nc2)C(=O)Cn2c(CCc3cccc(F)c3F)cc(=O)c3ccccc32)CC1`, in that order: 6.73%, 6.06% and 7.68%.
For `O=C(Nc1ccc(CCNCc2ccccc2)cc1)Nc1ccc(OC(F)(F)F)cc1`, in that order: -1.69%, -0.14% and 0.49%.
For `N#Cc1cccc(Nc2nccc(NCC(O)c3cccc(C(F)(F)F)c3)n2)c1` (stereo unspecified), the inhibition in assay [1] is 4.68%; in assay [2], 3.25%; in assay [3], -3.38%.
